# Data: PubChem BioAssay AID588358 (NMMLSC, 2011)
# About 1,500 (0.48%) of roughly 310,000 compounds were called active. Many of the other results were omitted from the sample, so actives are more common in it than they were. Values without a mark were called inactive.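 How the source made its calls: active means binding more than 3 SD below its plate's average and above zero; inconclusive means below that plate limit but binding exactly zero; inactive means the rest.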
# Target: Desmoglein-3 (Homo sapiens) (UniProt P32926)
# Test: inhibitors of pemphigus antibody binding to DSG3, primary screen, biochemical, bead-based, flow cytometry, scFv-GFP (AID 588358);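 further: hits lower antibody fragment binding to DSG3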
# Details: DSG3-coupled beads, scFv-anti-DSG3-GFP binding, at 10 µM, active compounds read low
# Desmoglein-3 (Homo sapiens), sequence (P32926 whole entry, looked up, the tested form may be a part): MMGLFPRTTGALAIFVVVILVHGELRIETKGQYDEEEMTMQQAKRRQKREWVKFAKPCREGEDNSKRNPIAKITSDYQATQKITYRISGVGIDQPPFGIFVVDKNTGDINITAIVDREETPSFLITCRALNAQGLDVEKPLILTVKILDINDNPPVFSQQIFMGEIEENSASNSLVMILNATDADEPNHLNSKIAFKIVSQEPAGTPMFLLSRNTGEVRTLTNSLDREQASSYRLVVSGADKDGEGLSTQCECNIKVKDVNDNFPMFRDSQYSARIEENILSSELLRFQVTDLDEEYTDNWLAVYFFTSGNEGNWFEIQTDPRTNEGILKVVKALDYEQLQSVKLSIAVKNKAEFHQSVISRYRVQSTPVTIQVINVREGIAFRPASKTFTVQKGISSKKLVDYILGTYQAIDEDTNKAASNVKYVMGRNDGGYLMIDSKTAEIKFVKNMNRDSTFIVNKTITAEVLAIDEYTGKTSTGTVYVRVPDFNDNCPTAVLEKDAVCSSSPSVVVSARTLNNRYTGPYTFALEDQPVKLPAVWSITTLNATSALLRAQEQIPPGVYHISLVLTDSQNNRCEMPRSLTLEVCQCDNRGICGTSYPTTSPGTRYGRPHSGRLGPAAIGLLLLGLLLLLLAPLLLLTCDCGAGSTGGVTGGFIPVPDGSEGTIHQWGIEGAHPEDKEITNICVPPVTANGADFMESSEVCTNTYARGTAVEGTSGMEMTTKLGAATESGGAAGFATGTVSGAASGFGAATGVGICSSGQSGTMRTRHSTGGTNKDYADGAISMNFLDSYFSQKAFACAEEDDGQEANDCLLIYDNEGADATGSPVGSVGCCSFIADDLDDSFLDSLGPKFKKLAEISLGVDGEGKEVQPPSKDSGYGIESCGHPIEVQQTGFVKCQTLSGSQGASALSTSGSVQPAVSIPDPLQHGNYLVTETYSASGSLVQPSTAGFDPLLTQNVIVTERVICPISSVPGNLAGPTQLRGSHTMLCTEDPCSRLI
row,SMILES,binding (percent of control)
1,O=C(c1ccc(CSc2ccccc2)cc1)N1CCCCCC1,105%
2,Cc1cc(C)cc(NC(=O)COc2coc(CN3CCN(c4ccccc4)CC3)cc2=O)c1,104%
3,CCN(CC)C(=O)C(C)N1c2cccc3cccc(c23)S1(=O)=O (configuration not stated),98.7%
4,Cc1[nH]c2ccccc2c1C(=O)C(=O)NCc1nnnn1-c1cccc(F)c1,110%
5,CCc1cccc(CC)c1NC(=S)NCc1ccc2[nH]c(C)cc2c1,78.1%
6,O=[N+]([O-])c1ccc(N=NNc2ccc([N+](=O)[O-])cc2)cc1,44.4% (active)
7,COC(=O)Cn1c(=NC(=O)CSCC(=O)Nc2cc(C)on2)sc2ccccc21,82.3%
8,CCOC(=O)c1cc(-c2sc(NC(=O)c3ccccc3)nc2C)n(Cc2ccccc2)n1,101%
9,C#CCOc1ccc(/C=C2/C(=O)ON=C2C)cc1OCC,111%
10,COc1cc(/C=C2/C(=O)NN(c3cccc(Cl)c3)C2=O)cc(Br)c1O,233%
11,O=C(N/N=C\c1cccnc1)c1cc(-c2ccccc2)nc2c(Cl)cccc12,111%
12,O=C(NCCOc1ccccc1)N1[C@H]2CC[C@@H]1C=C(c1ccc(F)cc1OCc1ccccc1)C2,107%
13,Cc1ccc(O/C=C2\OC(=O)c3ccccc32)cc1,80.4% (active)
14,COc1ccc(C=C2CCC3C(CCCC34OCCO4)C2=O)cc1 (configuration not stated),104%
15,COc1ccc(CN(Cc2ccc(OC)cc2)C(=O)c2cccs2)cc1,100%
16,Cc1ccc(S(=O)(=O)NCCNC(C)c2ccc(Br)cc2)cc1 (configuration not stated),-19.8% (active)
17,O=C(Nc1ccc(F)c(Cl)c1)C1CCN(S(=O)(=O)c2cccnc2)CC1,109%
18,Cc1cccc(C(=O)Nc2nnc(S(=O)(=O)N3CCCCCC3)s2)c1,29.9% (active)
19,O=C(O)c1ccccc1CSc1nc2ccccc2s1,116%
20,CCOC(=O)c1cc2cc3ccccc3cc2oc1=O,105%
21,Cc1cc(C)n(-c2ccc(Cl)c(C(=O)O)n2)n1,56.1% (active)

row,SMILES,binding (percent of control)
1,Cc1ccc(NC(=O)COc2coc(CN3CCc4ccccc4C3)cc2=O)cc1Cl,85.8% (active)
2,COc1ccc(-n2ncc3c(SCC(=O)NNC(C)=O)ncnc32)cc1,102%
3,CCOC(=O)C(=Cc1ccccc1)C(=O)c1ccccc1,106%
4,Fc1ccccc1/C=N/n1c(-c2cccnc2)n[nH]c1=S,104%
5,O=C(CSc1ccc(-c2ccccn2)nn1)Nc1ccccc1,101%
6,O=[N+]([O-])c1c(NCCO)cc(Sc2nc3ccccc3s2)c2nonc12,83.3% (active)
7,Cc1ccc(S(=O)(=O)c2nc(NCCCn3ccnc3)sc2Cl)cc1,98.5%
8,CCCCCCCCC(=O)NCCOc1ccccc1,96.9%
9,COc1ccc(NC(=O)COC(=O)C2COc3ccccc3O2)cc1 (configuration not stated),100%
10,Cc1ccc(NS(=O)(=O)c2ccc(-c3ccc(=O)[nH]n3)o2)c(C)c1,102%
11,CCOc1cc(N2CCOCC2)c(OCC)cc1NC(=O)C1=NN(c2cccc(C)c2)C(=O)CC1,102%
12,COc1ccc(NC(=O)CS(=O)(=O)c2ccccc2)cc1,103%
13,O=C(CN1C(=O)c2ccc([N+](=O)[O-])cc2C1=O)Nc1nnc(C2CC2)s1,66.2% (active)
14,CC1CCCC(NC(=O)COC(=O)c2ccccc2C(=O)N(C)C2CCCCC2)C1C (configuration not stated),98.5%
15,CNC(=O)c1ccc(CN(C)C(=O)c2cc(C3CC3)nc3c2cnn3C(C)C)cc1,105%
16,COCCn1c(C)cc(C2=NNC(=Nc3ccc(F)cc3)SC2)c1C,76.6% (active)
17,COc1ccc(-n2cc(CNC3CCOCC3)c(-c3cccc(F)c3)n2)cc1,21.8% (active)
18,CCOc1ccc(NS(=O)(=O)c2ccc(C(=O)NCC3CCCO3)cc2)cc1 (configuration not stated),100%
19,NC(=S)NN=Cc1ccc(OC(=O)COc2cc(Cl)c(Cl)cc2Cl)cn1,102%
20,COc1ccc(-c2nn(-c3ccccc3)cc2/C=C2/SC(=S)N(CCCC(=O)O)C2=O)c(C)c1,104%
21,O=[N+]([O-])c1ccc(C(S(=O)(=O)Cc2ccccc2)S(=O)(=O)Cc2ccccc2)cc1,100%

row,SMILES,binding (percent of control)
1,COc1ccc(CN2C(=O)C(CC(=O)NCc3cccc4ccccc34)CC(C(=O)N3CCOCC3)=C2C)cc1 (configuration not stated),102%
2,CCOc1ccc(CNC(=O)CCC(=O)N2CCSc3ccccc32)cc1,102%
3,CCOc1ccc(NC(=O)NNC(=O)c2ccc(Cl)cc2Cl)cc1,103%
4,Cc1ccc(S(=O)(=O)N2CCOCC2)cc1NC(=O)c1ccncc1,96.3%
5,O=S1(=O)CCN(Cc2ccccc2)CC1,96.1%
6,CCOC(=O)c1sc(NC(=O)C(CC)Sc2nccn2C)nc1C (configuration not stated),83.3% (active)
7,COc1cccc(/C=C2\SC(=S)N(CCCC(=O)N3CCOCC3)C2=O)c1,99.8%
8,Cc1cc(Nc2ccc(C)c(C)c2)n2ncnc2n1,95%
9,CCOc1cc(N2CCOCC2)c(OCC)cc1NC(=O)c1ccc(C)s1,72.7% (active)
10,O=C(CSc1ccc(C(F)(F)F)cc1[N+](=O)[O-])NCCOc1ccccc1,87.7% (active)
11,O=C(Nc1cccnc1Cl)c1cc(-c2ccccc2O)on1,92.4%
12,Cc1ccc2c(cnn2C(=O)CCC(=O)NC2CCCC2)c1,53% (active)
13,CCOC(=O)C1CCN(C(=O)/C=C/c2cc(OC)c(OC)c(OC)c2)CC1,101%
14,COc1ccc(CCNC(=O)c2cnc(Cl)c(Cl)c2)cc1,97.2%
15,CCOC(=O)c1c(S(=O)(=O)NCC(=O)Nc2ccc(C)cc2)c(C)n(C)c1C,97.8%
16,C/C(=N/NC(=S)Nc1ccccc1)c1ccc2c(c1)OCO2,98.1%
17,Cc1onc(-c2ccccc2)c1-c1nnc(COC(=O)c2ccc(N(C)C)cc2)o1,109%
18,Cc1cccc(C(=O)OCC(=O)Nc2sccc2C(N)=O)c1C,104%
19,O=C(O)C1CCCN1c1nc(Cl)ccc1[N+](=O)[O-] (configuration not stated),90.2%
20,O=C(Nc1nnc(S(=O)(=O)N2CCCCCC2)s1)c1cccc(Br)c1,102%
